Source: PubChem BioAssay
In the library only some 12% were active in any assay of this set; here they are far more common.
Pf growth 96h – Primary qHTS for delayed death inhibitors of the malarial parasite plastid, 96 hour incubation | P. falciparum luciferase reporter growth, 96 h | Potency, µM (highest dose often 28.7 µM), most hits filed as inhibitors | 320,000 compounds, 6.9% hits | AID 504834, 2011
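P. falciparum expressing integrated firefly luciferase, in erythrocytes at 2% hematocrit, 0.05% parasitemia, incubated with compounds 96 h at 37 C, 5% CO2. Growth inhibition read as loss of luminescence; two-generation exposure targets delayed-death apicoplast inhibitors.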
Sm TGR block – qHTS Assay for the Inhibitors of Schistosoma Mansoni Peroxiredoxins | Schistosoma mansoni thioredoxin glutathione reductase (TGR), Q962Y6 | purified TGR, DTNB reduction, TNB absorbance 405 nm | Potency, µM (series often up to 114 µM), most hits filed as inhibitors | 360,000 compounds, 3% hits | AID 485364, 2010; note: nearly all actives have a fitted effect of over 60% in size
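First, TGR (20 nM dispensed) and NADPH were mixed with compound. Second, a 15 min room-temperature incubation followed. Third, further NADPH and then DTNB were added to start the reaction. Finally, TNB absorbance was monitored kinetically.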
AmpC no deterg – qHTS Inhibitors of AmpC Beta-Lactamase (assay without detergent); Potency, µM (doses to about 57.1 µM), usual class: inhibitors; 330,000 compounds, 0.52% hits; AID 485341, 2010; AmpC nitrocefin hydrolysis, absorbance 480 nm, 0.0001% Triton; P00811; note: nearly all actives have a fitted effect of over 20% in size
Target sequence (P00811 whole entry, looked up): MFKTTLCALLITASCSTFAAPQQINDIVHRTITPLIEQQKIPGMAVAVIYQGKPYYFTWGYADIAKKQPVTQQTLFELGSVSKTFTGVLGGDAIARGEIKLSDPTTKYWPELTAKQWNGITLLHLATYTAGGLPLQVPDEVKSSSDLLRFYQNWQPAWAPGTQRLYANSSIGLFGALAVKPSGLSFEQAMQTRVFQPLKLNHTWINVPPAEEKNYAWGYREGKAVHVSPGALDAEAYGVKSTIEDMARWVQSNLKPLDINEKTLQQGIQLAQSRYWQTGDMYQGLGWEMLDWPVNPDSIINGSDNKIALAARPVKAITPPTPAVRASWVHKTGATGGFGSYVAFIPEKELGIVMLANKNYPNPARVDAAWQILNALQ
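20 mM phosphate pH 7.0 + 0.01% (detergent screen) or 0.0001% Triton X-100; 5.3 nM AmpC reagent; cpd preinc 15 min RT; nitrocefin (800 uM stock) to start; A480 q20 s × 4 min; Activity was normalised to no-enzyme and no-compound control wells.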
SARS PLpro yeast – qHTS of Yeast-based Assay for SARS-CoV PLP; S. cerevisiae expressing SARS-CoV PLpro, growth rescue; Potency, µM (highest dose often 32.9 µM), usual class: activators; 330,000 compounds, 0.19% hits; calls by dose curve; note: nearly all actives have a fitted effect of over 55% in size
Pf growth 48h – Primary qHTS for delayed death inhibitors of the malarial parasite plastid, 48 hour incubation; P. falciparum luciferase growth in erythrocytes, 48 h; 310,000 compounds, 5.9% hits; Potency, µM (titrated, usually from 28.7 µM), usual class: inhibitors
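Luciferase-expressing P. falciparum in infected erythrocytes (2% hematocrit, 0.1% parasitemia final) in RPMI 1640/0.5% Albumax were exposed to compound for 48 hours at 37 C, 5% CO2; growth read as luminescence.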
AmpC detergent – qHTS Inhibitors of AmpC Beta-Lactamase (assay with detergent); P00811; Potency, µM (series often up to 114 µM), actives largely listed as inhibitors; AmpC hydrolysis of nitrocefin, absorbance 480 nm, 0.01% Triton; 370,000 compounds, 0.041% hits; note: nearly all actives have a fitted effect of over 25% in size
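AmpC (5.3 nM in the dispensed reagent) in 20 mM phosphate pH 7.0 with 0.01% (detergent screen) or 0.0001% Triton X-100 was preincubated with compounds for 15 min at room temperature. Nitrocefin was then added from an 800 uM solution, and hydrolysis was followed at 480 nm.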
A number is an active result; i = inactive; ? = inconclusive; nt = no result given; [ ] = remark or other dose. Unless noted, calls come from the whole dose curve; as a rule, active = well fitted curve in the direction sought with a large enough effect; inconclusive = small, poorly fitted or top-dose-only effect, or another doubt; inactive = no such curve, though single readings can be large; an effect the other way counts as inactive or inconclusive.

SMILES | Pf growth 96h | Sm TGR block | AmpC no deterg | SARS PLpro yeast | Pf growth 48h | AmpC detergent
COc1cc(-c2cc(OC)c3c(C)oc(C)c3c(=O)c2)ccc1OC(=O)c1cccc(Cl)c1 | nt | i | nt | nt | nt | i
CCCN(Cc1ccc(N(CC)CC)cc1)CC1CC1 | 1.47µM | i | i | i | 11.7µM | i
CC(=O)O[C@@]12CO[C@@H]1C[C@H](O)[C@@]1(C)C(=O)[C@H](O)C3=C(C)[C@@H](OC(=O)[C@H](O)[C@@H](NC(=O)OC(C)(C)C)c4ccccc4)C[C@](O)([C@@H](OC(=O)c4ccccc4)[C@H]21)C3(C)C | nt | i | i | i | nt | i
N#C/C(=C\c1ccc(-c2cccc(Cl)c2)o1)C(=O)Nc1cccc(C(F)(F)F)c1 | nt | i | nt | nt | nt | i
C=C(C)c1cccc(C(C)(C)NC(=O)N2CCCC2)c1 | 13µM | i | i | i | i | i
COc1ccc(S(=O)(=O)c2cnc3ccc(OC)cc3c2N2CCC3(CC2)OCCO3)cc1 | 8.3µM | i | i | i | ? | ?
COc1ccc2nc(-c3ccccc3)cc(C(=O)OCC(=O)N3CCCCC3)c2c1 | ? | i | i | i | 12µM | ?
CCOc1ccccc1NC(=O)c1cc(C(=O)c2cc(OC)ccc2O)coc1=N | 2.3µM | i | i | i | 4.7µM | ?
Cc1cc(C)c2nc(NNC(=O)c3ccc(S(=O)(=O)N4CC(C)CC(C)C4)cc3)sc2c1 (stereo unspecified) | 1.9µM | i | i | ? | 2.6µM | i
COC(=O)C1=C(c2ccccc2OCc2ccccc2)C[C@@H]2CC[C@H]1N2C(=O)NCc1ccc(Cl)cc1 | ? | i | i | i | 9.28µM | i
O=C1c2ccccc2C(=O)N1CCSc1ncn[nH]1 | i | i | i | i | i | i
COc1cc(OC)c(C2C=C(c3ccc(C)cc3)Nc3c(C(=O)Nc4ccccc4)cnn32)cc1OC (stereo unspecified) | nt | i | nt | nt | nt | i
CCOc1ccccc1CNC(=O)C1CCN(Cc2cc3ccccc3n2Cc2ccccc2)CC1 | nt | i | nt | nt | nt | i
CCCc1nc2oc3c(NCCCN(C)C)ncnc3c2c2c1CCCC2 | 13µM | i | i | i | 9.3µM | i
Cc1ccc(NC(=O)NCCN2CCN(C(=O)Nc3ccc(C)cc3)CC2)cc1 | ? | i | i | i | ? | i
COc1cccc(C(C(=O)NC2CCCCC2)N(C(=O)Cc2cccs2)c2ccc(-n3cnnn3)c(OC)c2)c1 (stereo unspecified) | i | i | i | i | 10.4µM | i
O=C(c1ccccc1)N1CCN(C(=O)c2ccccc2)CC1 | i | i | i | i | i | ?
Cc1ccc(C(C)C)c(OCc2nn(CC(=O)c3ccc(Cl)cc3)c3[n+]2CCCCC3)c1 | ? | i | i | i | 12µM | i
O=C(CNC(=O)c1cccs1)N/N=C/c1c[nH]c2ccccc12 | i | i | i | i | i | i
S=c1sc2c(Cl)ncnc2n1-c1ccccc1 | i | 3.2µM | i | i | i | i
Cn1c(-c2cc(Cl)ccc2O)nc2c1c(=O)[nH]c(=O)n2Cc1ccccc1 | 10µM | i | i | i | ? | i
CCOC(=O)c1ccc(OCC2c3cc(OC)c(OC)cc3CCN2C(=O)Cc2ccc(OC)c(OC)c2)cc1 (stereo unspecified) | nt | i | nt | nt | nt | i
COc1ccc(-c2cc3c(=O)n(CC(=O)Nc4ccc(Br)c(C)c4)ccn3n2)cc1OC | nt | i | nt | nt | nt | i
Cc1ccc2[nH]c(=O)c(CN(CCCO)C(C)c3nnnn3Cc3ccco3)cc2c1 (stereo unspecified) | i | i | i | i | 2.3µM | i
CC1Cc2cc(S(=O)(=O)N3CCC(C(=O)N(C)Cc4ccco4)CC3)ccc2N1C(=O)C1CCC1 (stereo unspecified) | ? | ? | i | i | 12µM | i
SMILES | Pf growth 96h | Sm TGR block | AmpC no deterg | SARS PLpro yeast | Pf growth 48h | AmpC detergent
Cc1cc(=O)n2nc(N3CCC(C(=O)Nc4ccc(C)c(Cl)c4)CC3)sc2n1 | nt | i | nt | nt | nt | i
CCN(CC)S(=O)(=O)c1ccc2c(c1)nc(CCC(=O)Nc1ccc(N3CCOCC3)cc1)n2C | ? | i | i | i | 15µM | i
Oc1oc(-c2ccccc2)nc1/C=N/c1ccccn1 | 12µM | i | i | i | i | i
O=[N+]1C2=C(CCCC2)N([O-])C12CCCC2 | i | i | i | i | i | i
COc1ccc(OC)c(C2C(C(=O)c3ccco3)=C(O)C(=O)N2CCN2CCOCC2)c1 (stereo unspecified) | ? | ? | i | i | i | i
CCN(CC)CCNc1ccnc2cc(Cl)ccc12 | i | i | i | i | 0.074µM | i
Cc1cc(C)c2oc(-c3ccc(C)c(NC(=O)/C=C/c4ccco4)c3)nc2c1 | nt | 13µM | nt | nt | nt | i
CCCNC(=O)NC(=O)CN1C(=O)NC(C)(c2ccc(C)cc2)C1=O (stereo unspecified) | 13.1µM | i | i | i | i | i
COc1cccc(C2C(C(=O)c3sc(C)nc3C)=C(O)C(=O)N2CCN2CCOCC2)c1 (stereo unspecified) | nt | i | i | i | ? | i
CC(=O)Nc1ccc(NC(=O)c2ccc(COc3ccc(C)cc3)o2)cc1 | 9.28µM | i | i | i | i | ?
Cc1[nH]c(=O)[nH]c(=O)c1/C=N/NC(=O)[C@@H](N)CC(C)C | ? | ? | i | i | 5.2µM | i
Cc1cc(C)c(NC(=O)COC(=O)c2cc([N+](=O)[O-])ccc2N2CCOCC2)c(C)c1 | i | i | i | i | i | i
Cc1ncc(CO)c2c1Oc1nc(-c3ccccc3)nc(SCC(=O)N(C)c3ccccc3)c1C2 | 13.1µM | i | i | nt | ? | i
O=C(NCCCN1CCCC1=O)c1ccc(OCc2ccccc2)cc1 | i | i | i | i | nt | i
O=C(Nc1ccc(Cl)cc1Cl)c1ccc(Br)o1 | ? | i | i | i | i | i
CC(C)c1onc(C(=O)NC(C)c2ccccc2)c1[N+](=O)[O-] (stereo unspecified) | i | 40µM | i | ? | i | i
Clc1ccc(CSc2nc3ccncc3[nH]2)cc1 | 4.65µM | i | i | i | nt | ?
O=[N+]([O-])c1cc(S(=O)(=O)Nc2cccc(Cl)c2)ccc1N/N=C/c1ccc(N2CCOCC2)cc1 | ? | i | i | i | 1.9µM | i
COC(=O)c1ccccc1NC(=S)NC(=O)c1ccccc1C | i | ? | i | i | i | 40µM
Cc1ccc(N2C(=O)C3C4C=CC(CNC(=S)Nc5cccc(Cl)c5)(O4)C3C2=O)cc1 (stereo unspecified) | ? | 4µM | ? | i | i | i
Cn1cnnc1SCC(=O)N1N=C2/C(=C/c3ccco3)CCCC2C1c1ccco1 (stereo unspecified) | 10.4µM | 44.7µM | i | i | ? | i
COc1ccc(-c2n(CC(=O)OC3CC(C)CCC3C(C)C)c3ccccc3[n+]2C)cc1 (stereo unspecified) | i | ? | i | i | i | i
CC(C)CC1C(C#N)=C(N)Oc2n[nH]c(-c3cccs3)c21 (stereo unspecified) | ? | i | i | i | nt | ?
